Hit rate of the full screen: of about 5,500 compounds, about 2,000 (36%) were called active. Inconclusive results (about 18%) are left out. Cut-off read from the data, not from the text of the source: active = normalized growth mostly below about 0.91 (no sharp cut-off); inconclusive = no clear call, values can overlap the other calls; inactive = mostly above about 0.92. The list shows a part of the results.
Test: chemical genetic growth profiling, strain panel (AID 1159580);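 note: tested at 20 µM; growth read once vehicle control cultures reached saturation at 30 °C; 1 = growth at the plate median or of vehicle wells; lower values mean less growth of the strain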
Details: S. cerevisiae deletion strains, growth OD
[1] = locus YDR150W, strain NUM1, hits give low values
[2] = locus YGR078C, strain PAC10, hits give low values
[3] = locus YMR263W, strain SAP30, hits give low values
[4] = locus YPL055C, strain LGE1, hits give low values

Measured: normalized growth

CCN(CC)C(=O)N[C@@H]1C[C@@H]2c3cccc4[nH]cc(c34)C[C@H]2N(C)C1
inactive: locus YAL040C, strain CLN3, hits give low values 1 | locus YCL061C, strain MRC1 (second series), hits give low values 1.01 | [1] 1 | locus YDR363W, strain ESC2, hits give low values 1.01 | locus YER002W, strain NOP16, hits give low values 0.995 | [2] 1.01 | [3] 1 | locus YMR307W, strain GAS1, hits give low values 1.01 | locus YNL128W, strain TEP1, hits give low values 1.01 | locus YNL175C, strain NOP13, hits give low values 0.993 | locus YNL197C, strain WHI3, hits give low values 0.995 | locus YNL224C, strain SQS1, hits give low values 1.02 | locus YOR083W, strain WHI5 (second series), hits give low values 1.01 | [4] 1.01

COC(CNc1cccc(Cl)c1C#N)OC
inactive: locus YAL013W, strain DEP1, hits give low values 0.997 | locus YBR229C, strain ROT2, hits give low values 0.994 | locus YDL101C, strain DUN1, hits give low values 0.983 | locus YDL134C, strain PPH21, hits give low values 0.961 | [1] 1.01 | locus YEL061C, strain CIN8, hits give low values 0.971 | [2] 0.989 | locus YGR229C, strain SMI1, hits give low values 0.978 | locus YHR030C, strain SLT2, hits give low values 0.944 | locus YHR087W, strain rtc3, hits give low values 0.98 | locus YJL187C, strain SWE1, hits give low values 0.981 | locus YJR043C, strain POL32, hits give low values 0.989 | locus YJR075W, strain HOC1, hits give low values 0.958 | locus YLR039C, strain RIC1, hits give low values 0.983 | locus YLR058C, strain SHM2 (second series), hits give low values 0.989 | locus YLR085C, strain ARP6, hits give low values 0.931 | locus YLR262C, strain YPT6, hits give low values 0.979 | locus YML094W, strain GIM5, hits give low values 0.953 | locus YMR219W, strain ESC1, hits give low values 0.986 | [3] 1.01 | locus YNL153C, strain GIM3, hits give low values 0.946 | locus YNL298W, strain CLA4 (second series), hits give low values 0.979 | locus YNL322C, strain KRE1, hits give low values 0.98 | locus YNR030W, strain Alg12, hits give low values 0.976 | [4] 1.03 | locus YPL241C, strain CIN2, hits give low values 0.95 | locus YPR135W, strain CTF4, hits give low values 0.957

— PubChem BioAssay AID1159580 (chemical genetic matrix, 2015)
